Measured values taken from PubChem BioAssay (NCATS).
Where “and” joins values, the source holds several entries; their conditions need not be identical. Identical values can stand only once. Results filed as inconclusive are left out. Calls of active or inactive are those of the source. Unless noted, calls come from the whole dose curve; as a rule, active = well fitted curve in either direction with a large enough effect (not every such curve was filed as active); inconclusive = small, poorly fitted or top-dose-only effect, or another doubt; inactive = flat fitted curve, though single readings scatter.

What was measured:
[1] = AP1 Signaling Pathway (AID 357); note: % is set by controls: 0 for no effect and ±100 for the full control effect
Summary of the method: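 AP-1-bla ME-180 cells with beta-lactamase reporter under AP-1 response element, stimulated with EC50 EGF; compounds titrated, 5 hours at 37 degrees Celsius. CCF4 read at 460/530 nm ratio; positive and negative modulators judged by AC50.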

[2] = molecular target: Cytochrome P450 1A2 (Homo sapiens) (UniProt P05177); assay: p450-cyp1a2 (AID 410; calls by dose curve; note: potency is the fitted concentration of half-maximal effect;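 for activity change, negative = inhibition: -100% = full effect of reference inhibitor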)
Summary of the method: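 20nM CYP1A2 with 100uM Luciferin-ME (at Km) in 100mM KPO4; compound preincubated 10 min, NADPH regeneration added, 60 min at room temperature. Luciferin quantified by luminescence after detection reagent; normalized to 57 uM furafylline.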

[3] = Stat Signaling Pathway (AID 446);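 note: ME-180 cervical cancer cells given 40 pM IL-6 alongside compound; SIE-controlled beta-lactamase reporter measured as 460/530 nm FRET emission ratio; % is set by controls: 0 for no effect and ±100 for the full control effect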
Summary of the method: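 Screening format detects activators and inhibitors alike: ME-180 SIE-bla cells stimulated at 40 pM IL-6 for 5 hrs with compound, then dual-emission beta-lactamase read at 405 nm excitation.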

[4] = molecular target: Mitogen-activated protein kinase 10 (Mus musculus) (UniProt Q61831); assay: JNK3 AlphaScreen Assay (AID 530);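 note: kinase came from lysate of stimulated human HepG2 cells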; note: potency is the fitted concentration of half-maximal effect;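 for activity change, negative = inhibition: signal reports phosphorylation of biotinylated GST-cJun 1-79 at Ser73 with 10 µM ATP; % is set by controls: 0 for no effect and ±100 for the full control effect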
Summary of the method: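 Compound titrations were preincubated 15 minutes at room temperature with substrate, antibody and pre-activated JNK3-containing HepG2 lysate. Reactions were started with 10 uM ATP and stopped with EDTA-containing bead buffer for AlphaScreen detection.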

[5] = NFAT Signaling Pathway (AID 444); settings: Jurkat NFAT-bla M1, carbachol, beta-lactamase ratio, 5 h; at 17.2 µM (top of the series) unless noted;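 note: carbachol stimulus at about its EC50 of 1 µM final; % is set by controls: 0 for no effect and ±100 for the full control effect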
Summary of the method: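 Read-out: CCF4 FRET ratio (460 nm/530 nm) after 1 h RT dye loading, used for %activity and AC50 from titration series. Cells: Jurkat NFAT-β-lactamase/M1 line, treated with compound plus 1 uM carbachol for 5 h, 37 °C.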

[6] = molecular target: Glucocorticoid receptor (Homo sapiens) (UniProt P04150); assay: GR-GFP Redistribution (AID 450;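 active = compounds whose dose series gives a full or clear partial fitted curve of increased nuclear translocation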; note: potency is the fitted concentration of half-maximal effect); settings: U2OS GR-GFP nuclear translocation, laser cytometry, 2 h
[7] = molecular target: Glucocorticoid receptor (Homo sapiens) (UniProt P04150); assay: GR-EFC Redistribution (AID 451; calls by dose curve; note: potency is the fitted concentration of half-maximal effect); settings: CHO-K1 GR-EFC translocation, beta-gal luminescence, 2 h
Summary of the method: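 Translocation of GR-ED fusion to nuclear EA restores b-gal, read by luminescence after 1 h room-temperature detection. Engineered CHO-K1 biosensor cells, 1,000/well, exposed 2 h at 37 C to titrations up to 46 uM final.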

[8] = Cell Viability - BJ (AID 421; calls by dose curve;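 note: potency is the fitted concentration of half-maximal effect; cells exposed to compound for 40 hours at 37 °C before readout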); settings: BJ fibroblast viability, qHTS
Summary of the method: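 Cytotoxicity in human BJ foreskin fibroblasts is scored as loss of cellular ATP after a 40-hour exposure, measured by luciferase luminescence. Controls are DMSO and 100 uM tamoxifen.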

[9] = Cell Viability - Jurkat (AID 426;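 active = dose-dependent loss of cell ATP signal giving a full or clear fitted curve, ranked by lower potency value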; note: potency is the fitted concentration of half-maximal effect); settings: qHTS
Summary of the method: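 Jurkat (Clone E6-1) cells, 5000/well in complete medium, exposed to compounds for 40 hr at 37C; intracellular ATP measured by CellTiter-Glo luminescence after 20 min at room temperature. AC50 from Hill fits.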

[10] = Cell Viability - Hek293 (AID 427;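 active = compounds whose dose-response curve shows a full or clear partial loss of cell viability, called from curve shape rather than a numeric limit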;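 note: potency is the fitted concentration of half-maximal effect; cells exposed to compound for 40 hours at 37 °C before reading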); settings: qHTS
Summary of the method: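 qHTS, human embryonic kidney (adenovirus-transformed) cells; 40 hr cpd, 37 °C; CellTiter-Glo ATP luminescence. Norm: DMSO = 0, 100 uM tamoxifen = 100% inhibition. Hill-fit AC50.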

[11] = Cell Viability - HepG2 (AID 433; calls by dose curve;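 note: potency is the fitted concentration of half-maximal effect; potency for ATP loss meaning cytotoxicity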); settings: qHTS
Summary of the method: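 HepG2 hepatocellular carcinoma cells (1500/well) were treated with compounds for 40 h at 37 °C in complete medium; intracellular ATP was read by CellTiter-Glo luminescence. Data were normalized to DMSO and 100 uM tamoxifen, and AC50 came from Hill fits.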

[12] = Cell Viability - MRC5 (AID 434; calls by dose curve;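 note: potency is the fitted concentration of half-maximal effect; potency reflects cytotoxicity seen as loss of intracellular ATP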); settings: MRC5 lung fibroblast viability, qHTS
Summary of the method: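 qHTS cytotoxicity in human lung fibroblast MRC5 cells; 40 hr treatment, 37 °C; cellular ATP by luciferase luminescence; DMSO = 0%, 100 uM tamoxifen = 100% inhibition; Hill-fit AC50.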

[13] = Cell Viability - SK-N-SH (AID 435; calls by dose curve;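 note: potency is the fitted concentration of half-maximal effect; compound exposure lasted 40 h at 37 °C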); settings: SK-N-SH neuroblastoma cell viability qHTS
Summary of the method: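 SK-N-SH human neuroblastoma cells (1500/well) were exposed to compounds in complete medium for 40 h at 37 °C, and intracellular ATP was then measured by CellTiter-Glo luminescence. AC50 was taken from Hill fits, normalized to DMSO and 100 uM tamoxifen.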

[14] = Cell Viability - N2a (AID 540; active = well fitted curve in the direction sought with a large enough effect; an effect the other way counts as inactive or inconclusive; note: nearly all actives have a fitted effect of over 45% in size; note: potency is the fitted concentration of half-maximal effect;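 for activity change, negative = cytotoxicity: plate controls were DMSO alone for no effect and tamoxifen control for full effect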)
Summary of the method: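 Mouse neuroblastoma N2a cells, 1500/well, exposed to compounds 40 h at 37 °C in complete medium. Viability measured as cellular ATP by CellTiter-Glo luminescence; AC50 from Hill fits of concentration-response.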

[15] = Cell Viability - NIH 3T3 (AID 541; active = well fitted curve in the direction sought with a large enough effect; an effect the other way counts as inactive or inconclusive;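 note: plate controls were DMSO alone for no effect and tamoxifen positive control for full effect; nearly all actives have a fitted effect of over 25% in size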); settings: NIH 3T3 cell viability, qHTS; activity change, negative = cytotoxicity: at 92.2 µM (top of the series)
Summary of the method: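 Mouse NIH 3T3 fibroblasts, 1000 cells/well, rested 5 hr at 37 °C, then exposed to compound for 40 hr at 37 °C in complete medium. Viability read as intracellular ATP by CellTiter-Glo luminescence; AC50 from Hill-equation fits of concentration-response data.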

[16] = Cell Viability - HUV-EC-C (AID 542; active = well fitted curve in the direction sought with a large enough effect; an effect the other way counts as inactive or inconclusive; note: % is set by controls: 0 for no effect and ±100 for the full control effect; nearly all actives have a fitted effect of over 35% in size)
Summary of the method: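 HUV-EC-C human vascular endothelial cells, 1000/well, exposed to compound for 40 hr at 37 °C in complete medium. Intracellular ATP was read by CellTiter-Glo luminescence. AC50 came from Hill-equation fits of concentration-response data.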

[17] = Cell Viability - H-4-II-E (AID 543; active = well fitted curve in the direction sought with a large enough effect; an effect the other way counts as inactive or inconclusive; note: % is set by controls: 0 for no effect and ±100 for the full control effect; nearly all actives have a fitted effect of over 35% in size)
Summary of the method: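 Rat hepatoma H-4-II-E cells, 1500 per well, treated 40 h at 37 °C in complete medium. Cellular ATP read by CellTiter-Glo luminescence; AC50 from Hill fits of concentration-response.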

[18] = Cell Viability - SH-SY5Y (AID 544; active = well fitted curve in the direction sought with a large enough effect; an effect the other way counts as inactive or inconclusive;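 note: 0% = DMSO alone and -100% = 100 µM tamoxifen; nearly all actives have a fitted effect of over 55% in size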); settings: SH-SY5Y neuroblastoma cell viability; viability change, negative = cytotoxic: at 92.2 µM (top of the series)
Summary of the method: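 SH-SY5Y human neuroblastoma cells (1500/well) incubated 5 h, then compound-treated 40 h at 37 °C in complete medium. Viability read as intracellular ATP by CellTiter-Glo luminescence after 20 min; AC50 from Hill-equation fits of qHTS concentration-response.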

[19] = Cell Viability - Renal Proximal Tubule (AID 545; active = well fitted curve in the direction sought with a large enough effect; an effect the other way counts as inactive or inconclusive;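 note: 0% = DMSO only and -100% = 100 µM tamoxifen; nearly all actives have a fitted effect of over 40% in size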)
Summary of the method: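 Primary rat renal proximal tubule cells (1000/well) were treated with compounds for 40 hr at 37 °C in complete medium. Intracellular ATP was measured by CellTiter-Glo luminescence, and AC50 values came from Hill-equation fits of concentration-response data.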

Cytochrome P450 1A2 (Homo sapiens), sequence (P05177 whole entry, looked up): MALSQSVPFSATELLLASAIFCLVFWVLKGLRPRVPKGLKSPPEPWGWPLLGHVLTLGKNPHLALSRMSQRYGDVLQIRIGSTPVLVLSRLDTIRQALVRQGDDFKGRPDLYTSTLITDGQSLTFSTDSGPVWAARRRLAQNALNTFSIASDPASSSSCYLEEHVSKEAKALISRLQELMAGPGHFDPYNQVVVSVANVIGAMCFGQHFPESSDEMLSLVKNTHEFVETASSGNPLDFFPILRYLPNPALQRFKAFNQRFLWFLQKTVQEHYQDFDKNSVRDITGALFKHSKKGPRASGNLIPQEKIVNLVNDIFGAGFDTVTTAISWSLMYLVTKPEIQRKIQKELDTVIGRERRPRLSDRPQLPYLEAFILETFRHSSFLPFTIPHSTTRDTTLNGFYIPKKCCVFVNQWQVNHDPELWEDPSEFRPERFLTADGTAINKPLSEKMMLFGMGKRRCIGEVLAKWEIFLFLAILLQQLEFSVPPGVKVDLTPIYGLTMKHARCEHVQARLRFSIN
Glucocorticoid receptor (Homo sapiens), sequence (P04150 whole entry, looked up, the tested form may be a part): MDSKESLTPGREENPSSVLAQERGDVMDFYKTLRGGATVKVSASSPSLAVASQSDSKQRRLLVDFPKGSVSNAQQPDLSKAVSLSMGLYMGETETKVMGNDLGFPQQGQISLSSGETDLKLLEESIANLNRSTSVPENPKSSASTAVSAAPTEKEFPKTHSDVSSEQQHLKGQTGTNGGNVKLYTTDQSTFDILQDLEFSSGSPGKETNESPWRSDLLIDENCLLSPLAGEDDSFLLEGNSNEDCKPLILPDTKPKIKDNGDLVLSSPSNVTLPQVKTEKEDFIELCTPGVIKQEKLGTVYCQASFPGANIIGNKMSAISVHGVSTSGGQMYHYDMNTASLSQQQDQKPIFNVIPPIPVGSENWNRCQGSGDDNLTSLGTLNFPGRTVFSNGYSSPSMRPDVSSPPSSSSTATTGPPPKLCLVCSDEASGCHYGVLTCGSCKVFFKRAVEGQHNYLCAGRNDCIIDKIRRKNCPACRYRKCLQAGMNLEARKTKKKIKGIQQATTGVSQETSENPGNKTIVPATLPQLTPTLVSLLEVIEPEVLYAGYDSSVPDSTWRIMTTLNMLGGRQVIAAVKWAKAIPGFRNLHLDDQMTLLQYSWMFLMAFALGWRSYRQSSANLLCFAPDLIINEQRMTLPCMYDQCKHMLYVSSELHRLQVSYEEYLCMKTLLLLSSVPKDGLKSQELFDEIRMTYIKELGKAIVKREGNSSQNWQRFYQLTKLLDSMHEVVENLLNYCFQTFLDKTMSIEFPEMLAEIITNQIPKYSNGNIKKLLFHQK

CCN(CC)CCNC(=O)c1cc(Br)c(N)cc1OC
active: Potency [2] 10 µM
inactive: outcome [1] | outcome [3] | Potency [4]

Cc1c(-c2ccccc2)oc2c(C(=O)OCCN3CCCCC3)cccc2c1=O
active: Potency [2] 6.31 µM
inactive: outcome [1] | activity change, negative = inhibition [5] -3.52% | outcome [3] | Potency [6] > 20.6 µM | Potency [7] > 20.6 µM | Potency [4]

OC[C@H]1O[C@@H]2O[C@H]3[C@H](O)[C@@H](O)[C@@H](O[C@H]4[C@H](O)[C@@H](O)[C@@H](O[C@H]5[C@H](O)[C@@H](O)[C@@H](O[C@H]6[C@H](O)[C@@H](O)[C@@H](O[C@H]7[C@H](O)[C@@H](O)[C@@H](O[C@H]8[C@H](O)[C@@H](O)[C@@H](O[C@H]1[C@H](O)[C@H]2O)O[C@@H]8CO)O[C@@H]7CO)O[C@@H]6CO)O[C@@H]5CO)O[C@@H]4CO)O[C@@H]3CO
inactive: Potency [8] > 92 µM | Potency [9] > 92 µM | Potency [10] > 92 µM | Potency [11] > 92 µM | Potency [12] > 92 µM | Potency [13] > 92 µM | Potency [4] | Potency [14] | activity change, negative = cytotoxicity [15] 5.27% | outcome [16] | Potency [17] | viability change, negative = cytotoxic [18] -6.32% | outcome [19]

O=C(c1ccc(F)cc1)C1CCN(CCn2c(=S)[nH]c3ccccc3c2=O)CC1
inactive: Potency [6] > 46 µM | Potency [7] > 46 µM | Potency [4]
active: Potency [2] 15.8 µM

CN1CCc2cccc3c2[C@H]1Cc1ccc(O)c(O)c1-3
active: Potency [4] 6.31 µM
inactive: Potency [6] > 46 µM | Potency [7] > 46 µM

CNCCCCOc1ccccc1Cc1ccccc1
inactive: Potency [6] > 46 µM | Potency [7] > 46 µM | Potency [4]

O=C1C(=O)c2ccccc2C(O)=C1C1CCC(c2ccc(Cl)cc2)CC1 (centres undefined)
inactive: outcome [1] | activity change, negative = inhibition [5] -25% | Potency [4]

CCCCC(CC)COC(=O)c1ccc(N(C)C)cc1 (centres undefined)
inactive: Potency [8] > 92 µM | Potency [9] > 92 µM | Potency [10] > 92 µM | Potency [11] > 92 µM | Potency [12] > 92 µM | Potency [13] > 92 µM | Potency [14] | activity change, negative = cytotoxicity [15] -7.45% | outcome [16] | Potency [17] | viability change, negative = cytotoxic [18] 0.409% | outcome [19]

COc1cc(C)nc(-n2nc(C)cc2OC)n1
inactive: outcome [1] | activity change, negative = inhibition [5] -6.98% | outcome [3] | Potency [6] > 20.6 µM | Potency [7] > 20.6 µM | Potency [4]

CC[N+](C)(CC)CCOC(=O)C(O)(c1ccccc1)C1CCCCC1 (centres undefined)
active: activity change, negative = inhibition [5] -95.5%
inactive: outcome [1] | outcome [3] | Potency [6] > 20.6 µM

O=c1[nH]c(=O)n([C@H]2C[C@H](O)[C@@H](CO)O2)cc1F
inactive: outcome [1] | outcome [3] | Potency [6] > 20.6 µM

O=C(O)CCC(=O)Nc1ccc(S(=O)(=O)Nc2nccs2)cc1
inactive: outcome [1] | activity change, negative = inhibition [5] 4.24% and -25.1% | outcome [3] | Potency [6] > 20.6 µM | Potency [7] > 20.6 µM | Potency [4]

C=C[C@H]1CN2CC[C@H]1C[C@@H]2[C@@H](O)c1ccnc2ccc(OC)cc12
inactive: Potency [8] > 92 µM | Potency [10] > 92 µM | Potency [11] > 92 µM | Potency [12] > 92 µM | Potency [13] > 92 µM | Potency [4] | Potency [14] | outcome [16] | Potency [17] | viability change, negative = cytotoxic [18] -25.7% | outcome [19]

O=C(O)c1ccc(S(=O)(=O)N(Cl)Cl)cc1
inactive: Potency [8] > 92 µM | Potency [10] > 92 µM | Potency [11] > 92 µM | Potency [12] > 92 µM | Potency [13] > 92 µM | Potency [4] | Potency [14] | activity change, negative = cytotoxicity [15] -11.9% | outcome [16] | Potency [17] | viability change, negative = cytotoxic [18] -7.18% | outcome [19]

C/C=C/c1ccc(O)c(OC)c1
inactive: Potency [8] > 92 µM | Potency [9] > 92 µM | Potency [10] > 92 µM | Potency [11] > 92 µM | Potency [12] > 92 µM | Potency [13] > 92 µM | Potency [4] | Potency [14] | activity change, negative = cytotoxicity [15] -17% | outcome [16] | Potency [17] | viability change, negative = cytotoxic [18] 1.26% | outcome [19]

CNCCc1ccccn1
inactive: Potency [2] | activity change, negative = inhibition [5] -6.53% | outcome [3] | Potency [6] > 20.6 µM | Potency [7] > 20.6 µM | Potency [4]

CCCCCCCCNC(C)C(O)c1ccc(SC(C)C)cc1 (centres undefined)
inactive: outcome [1] | outcome [3] | Potency [6] > 20.6 µM

Oc1ccc(Cl)cc1Cc1cc(Cl)ccc1O
inactive: Potency [4]
active: Potency [10] 37.4 µM | Potency [11] 40.6 µM | Potency [14] 31.6 µM | activity change, negative = cytotoxicity [15] -84.9% | viability change, negative = cytotoxic [18] -85.8%
